BAZ2B block: inhibitors of human BAZ2B bromodomain; AlphaScreen BAZ2B-H3K14Ac peptide displacement; 360,000 compounds, 4.4% hits; Potency, µM (titrated, usually from 114 µM), without a hit: at the highest dose activity change, negative = inhibition, actives largely listed as inhibitors; Q9UIF8; AID 504333; also: % is scaled to controls: 0 for no effect and ±100 for the full control effect; nearly all actives have a fitted effect of over 60% in size
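Complex of BAZ2B and biotin-H3K14Ac (50 nM apiece) forms over 30 min at RT, then faces library compounds up to 110 uM for another 30 min; AlphaScreen beads added, 20 min dark incubation, luminescence read.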
JMJD2A Tudor inh: JMJD2A Tudor domain (human) inhibition. O75164. AlphaScreen JMJD2A-Tudor / H3K4me3 peptide binding. Potency, µM (doses to about 114 µM), without a hit: at the top dose activity change, negative = inhibition, hits mostly inhibitors. 390,000 compounds, 4.4% hits. AID 504339; also: % is scaled to controls: 0 for no effect and ±100 for the full control effect; nearly all actives have a fitted effect of over 50% in size
Target sequence (O75164 whole entry, looked up, the tested form may be a part): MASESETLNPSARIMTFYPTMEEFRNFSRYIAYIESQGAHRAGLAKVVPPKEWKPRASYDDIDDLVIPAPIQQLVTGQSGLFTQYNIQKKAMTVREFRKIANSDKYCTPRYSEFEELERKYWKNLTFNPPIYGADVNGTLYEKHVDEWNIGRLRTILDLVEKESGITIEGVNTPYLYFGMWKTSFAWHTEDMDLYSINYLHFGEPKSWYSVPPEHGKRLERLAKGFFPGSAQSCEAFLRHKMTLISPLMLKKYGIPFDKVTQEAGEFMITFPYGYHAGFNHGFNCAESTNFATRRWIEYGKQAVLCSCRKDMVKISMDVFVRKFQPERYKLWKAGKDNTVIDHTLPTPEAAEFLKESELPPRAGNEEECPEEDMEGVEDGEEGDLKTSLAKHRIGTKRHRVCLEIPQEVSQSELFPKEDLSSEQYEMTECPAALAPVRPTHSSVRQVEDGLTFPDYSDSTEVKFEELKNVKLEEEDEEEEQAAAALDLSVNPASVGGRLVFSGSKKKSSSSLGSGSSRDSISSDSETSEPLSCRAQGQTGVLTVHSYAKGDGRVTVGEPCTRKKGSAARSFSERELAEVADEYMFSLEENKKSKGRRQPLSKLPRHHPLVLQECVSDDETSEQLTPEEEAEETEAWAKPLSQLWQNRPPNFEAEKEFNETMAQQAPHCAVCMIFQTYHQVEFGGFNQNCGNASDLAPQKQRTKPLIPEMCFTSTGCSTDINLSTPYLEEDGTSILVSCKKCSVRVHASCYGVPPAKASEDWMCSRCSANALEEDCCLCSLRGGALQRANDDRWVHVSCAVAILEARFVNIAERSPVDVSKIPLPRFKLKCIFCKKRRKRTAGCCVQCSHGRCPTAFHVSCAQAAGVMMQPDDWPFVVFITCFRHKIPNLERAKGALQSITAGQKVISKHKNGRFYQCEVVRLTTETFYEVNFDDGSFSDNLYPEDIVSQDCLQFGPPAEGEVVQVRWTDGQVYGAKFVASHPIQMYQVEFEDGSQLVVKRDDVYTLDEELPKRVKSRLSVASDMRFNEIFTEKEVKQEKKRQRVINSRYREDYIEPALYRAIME
G9a inh: G9a (human) methyltransferase inhibition | Q96KQ7 | G9a H3K9 monomethylation, AlphaScreen, 2 h | Potency, µM (top dose mostly 102 µM), inactives show at the highest dose activity, negative = inhibition, most hits filed as inhibitors | 350,000 compounds, 8.8% hits | AID 504332; also: % is scaled to controls: 0 for no effect and ±100 for the full control effect; nearly all actives have a fitted effect of over 75% in size
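AlphaScreen read-out: biotin-H3K9 peptide (500 nM) methylation by 20 nM enzyme with 20 uM SAM, 2 h at room temperature after 15 min compound preincubation; anti-monomethyl H3K9 antibody plus donor/acceptor beads, 10 min dark.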
Sfp inh: Sfp phosphopantetheinyl transferase inhibition. Biochemical Sfp PPTase activity, qHTS. Q9F4F7. Potency, µM, for the others: largest response in the series, negative = inhibition, hits mostly inhibitors. 310,000 compounds, 3.5% hits;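 also: the enzyme is Sfp with the accession as filed and its product quenches rhodamine fluorescence; 0% = enzyme reaction without inhibitor and -100% = no enzyme wells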
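Buffer: 50 mM Hepes-Na pH 7.6, 10 mM MgCl2, 0.01% Nonidet P-40, 0.01% BSA. Enzyme 15 nM, pre-exposed to compound 15 min; substrates then added and fluorescence change tracked over 30 min.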
TDP1 block: TDP1 (human) enzyme inhibition; Q9NUW8; recombinant TDP1, AlphaScreen DNA substrate cleavage; Potency, µM (titrated, usually from 130 µM), inactives show at the top dose activity change, negative = inhibition, most hits filed as inhibitors; 350,000 compounds, 0.28% hits; also: % is scaled to controls: 0 for no effect and ±100 for the full control effect; nearly all actives have a fitted effect of over 40% in size
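Tdp1 1 nM final; 15 min RT w/ cpd; substrate 15 nM, 5 min; beads 10 ug/ml, 10 min; AlphaScreen read. Neg ctrl: no enzyme.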
HP1b chromo inh: blocks HP1-beta chromodomain binding to methylated histone tails | P83916 | AlphaScreen HP1-beta / biotin-H3K9me3 peptide binding | Potency, µM (highest dose often 114 µM), for inactives: at the highest dose activity change, negative = inhibition, usual class: inhibitors | 390,000 compounds, 0.56% hits | AID 540317; also: nearly all actives have a fitted effect of over 70% in size
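Compound inhibition of the preformed complex between 50 nM HP1-beta and 50 nM biotinylated H3K9me3 peptide was read by AlphaScreen. Buffer was PBS pH 7.4 with 0.01% Tween-20. Incubations ran 30 min at room temperature, with 10 ug/mL donor/acceptor beads.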
* = called active by the depositor; ? = inconclusive; · = no result shown; [ ] = dose if it differs, or a comment. Shown are actives, neighbours in structure and some others; about 12% of the full set was active somewhere. Calls follow the shape of the dose curve; as a rule, active = well fitted curve in the direction sought with a large enough effect; inconclusive = small, poorly fitted or top-dose-only effect, or another doubt; inactive = no such curve, though single readings can be large; an effect the other way counts as inactive or inconclusive. Potency is read from the fitted curve at half-maximal effect.

SMILES	BAZ2B block	JMJD2A Tudor inh	G9a inh	Sfp inh	TDP1 block	HP1b chromo inh
Cc1ccc(S(=O)(=O)N/N=C\c2cccnc2)cc1	-22.1%[57.1 µM]	-10.1%	17.5%[0.501 µM]	-21.0%	11.4%	22.4%
COc1ccccc1C(=O)N/C(=C/c1ccco1)C(=O)Nc1cccc(C(=O)O)c1	?	79.4µM*	?	50.1µM*	0.0%	3.5%
CCN(CC)C(c1ccc(F)cc1)c1nnnn1C1CCCCC1 (centres undefined)	-30.6%	7.4%	89.1µM*	5.8%	2.1%	31.6%
COCCCNCCCOc1ccc(C(C)(C)c2ccccc2)cc1	44.7µM*	6.31µM*	2.82µM*	56.2µM*	0.0%	?
Cc1cccc(NC(=S)NC2CCCCC2)n1	-27.2%	-13.5%	0.891µM*	50.1µM*	·	19.0%
S=C(NCc1ccco1)Nc1ccc(Br)cn1	9.7%	-13.7%	62.7%	-11.4%	0.5%	16.5%
O=[N+]([O-])c1cc(Br)c(OCc2nnc(-c3ccccc3)o2)c(Br)c1	?	-55.4%	28.2µM*	5.0%	1.2%	-3.1%
N#C/C(=C\c1ccc(O)c(O)c1)C(=O)c1ccc(O)c(O)c1	2.24µM*	0.708µM*	2.24µM*	·	·	?
CCc1ccccc1NC(=O)COc1ccc2c(=O)c(Oc3cc(C)ccc3C)coc2c1	4.0%	-15.2%	-18.9%	44.7µM*	-3.4%	23.6%
Cc1cccc(-n2c(-c3ccco3)n[nH]c2=S)c1	-4.6%	5.62µM*	2µM*	-14.6%	2.6%	-34.9%
COc1ccc2cc(Br)ccc2c1CC(=O)NCCCN1CCOCC1	·	-15.5%	·	·	·	14.6%
N[C@H](Cn1ccc(=O)n(Cc2ccccc2C(=O)O)c1=O)C(=O)O	·	·	·	70.8µM*	3.6%	·
CC(C)[C@H](NS(=O)(=O)/C=C/c1ccccc1)C(=O)OCC(=O)NC(N)=O	8.8%	-4.2%	-5.9%[59 µM]	-4.2%	3.8%	34.9%
CCN1/C(=C/c2ccc3cc(C)cc(C)c3[n+]2CC)Sc2cc(C)ccc21	?	15.8µM*	15.8µM*	10µM*	4.9%	?
Cc1cc(-c2csc(NCc3ccccc3)n2)c(C)n1C	39.8µM*	44.7µM*	8.91µM*	?	6.5%	-14.7%
CCOC(=O)C1=C(C)OC(N)=C(C#N)C1c1ccc(OC)c(CSc2ccccn2)c1 (centres undefined)	?	?	22.4µM*	-10.2%	8.1%	20.2%
CCOc1cc(/C=N/NC(=O)C(=O)NC2CC2)cc(Br)c1O	-1.8%	-1.4%	8.91µM*	-0.5%	-8.2%	-2.6%
O=c1c2cc3c(cc2nc2sc(Nc4ccc(F)cc4F)nn12)OCO3	-16.8%	-11.6%	-10.1%[59 µM]	·	-2.9%	9.2%
Cc1ccc2sc(N(CCN(C)C)C(=O)c3ccc4ccccc4c3)nc2c1C	?	?	·	?	11.4%	67.8%
O=C(NCc1ccc2c(c1)OCO2)c1ccc2c(c1)OCO2	-15.2%	-17.2%	39.5%[12.7 µM]	-7.9%	·	23.5%
CNC(=O)CSc1nc2ccccc2c(=O)n1-c1cc(OC)ccc1OC	-5.0%	1.4%	23.4%[59 µM]	5.2%	1.2%	38.2%
c1ccc(-c2nn[nH]n2)nc1	5.62µM*	7.08µM*	·	56.2µM*	·	26.9%
CC(O)CN(Cc1cccc(Cl)c1)CC(C)O (centres undefined)	56.2µM*	3.55µM*	?	-2.8%	0.0%	-25.1%
CC(C(=O)Nc1ccc2c(c1)OCO2)N(C)CC(=O)Nc1ccc(Cl)cc1 (centres undefined)	·	2.24µM*	·	·	·	?
COc1ccc(O)c(/C=N/NS(=O)(=O)c2ccc(C)cc2)c1	-15.4%	-10.3%	-12.0%	6.8%	5.4%	4.4%
SMILES	BAZ2B block	JMJD2A Tudor inh	G9a inh	Sfp inh	TDP1 block	HP1b chromo inh
CCCCn1c(=O)[nH]c(=O)c2c1nc(-c1ccc(-c3ccccc3Br)o1)n2CCOC	-7.4%	-30.5%	15.8µM*	39.8µM*	-1.9%	5.3%
S=C(NCCCc1cnc[nH]1)NCCCN(CCc1ccccc1)c1ccc(Br)cn1	·	56.2µM*	·	·	·	?
Cc1ccccc1N1CCN(C(=S)c2ccc([N+](=O)[O-])cc2)CC1	?	?	12.6µM*	?	5.1%	?
O=C(COC(=O)C1CC(=O)N(Cc2ccco2)C1)Nc1ccccc1[N+](=O)[O-] (centres undefined)	-3.5%	-20.1%	-43.3%	·	-13.9%	-9.3%
CCC(C)c1ccc(OCCn2ccnc2)cc1 (centres undefined)	50.1µM*	20µM*	?	-6.3%	3.5%	-37.1%
Cc1ccc(CNC(=O)c2ccc3c(c2)nc(C)n3-c2cccc(F)c2)cc1	-3.1%	-15.3%	9.5%[59 µM]	·	0.0%	23.4%
C/C(=N\NC(N)=S)C12CC3CC(CC(C3)C1)C2	-38.5%	-30.4%	-12.7%[12.7 µM]	7.6%	5.9%	13.2%
COc1ccccc1Nc1nnc(SCc2cc(=O)n3ccsc3n2)s1	-17.2%	-22.6%	?	-15.1%	-1.3%	37.7%
CCCCOC(=O)C1C2CCC(O2)C1C(=O)OCC (centres undefined)	·	-9.0%	·	·	·	22.2%
CCOc1cc(/C=C2/C(=O)ON=C2C)ccc1O	-38.1%	-4.0%	50.1µM*	-19.4%	·	4.3%
COc1ccccc1NS(=O)(=O)c1cc(NC(=O)c2cnccn2)ccc1N1CCOCC1	-14.7%	-13.7%	·	-7.1%	11.0%	46.7%
COc1ccccc1/C=C1/SC(=S)N(CCC(=O)Nc2cccnc2)C1=O	-1.7%	?	23.8%	16.7%	2.8%	24.3%
CSCC[C@H](N)C(=O)N1CCC(C(=O)N[C@H](C(=O)NCc2ccccc2F)C(C)C)CC1	-37.1%	-8.8%	·	-0.5%	·	29.5%

Source: PubChem BioAssay
